This passage reports INHIBITION results from ChEMBL document CHEMBL4513216, “Probing the Open Global Health Chemical Diversity Library for Multistage-Active Starting Points for Next-Generation Antimalarials” (ACS Infect Dis, 2020).

Screen size: about 69,000 compounds; about 8,600 (12%) showed an effect of 50% or more. The full list was thinned out, with strong results kept by preference.

The test concerns Plasmodium berghei. Kind of test: Screen against P. berghei liver stage (PbLuc), transformed with Luciferase, at 10uM. To be noted: tested at 10 uM. In kind it is functional, HepG2.
In the case of `COc1ncccc1CNC(=O)N1CCCC1c1ccsc1` (configuration not stated), the INHIBITION is listed as -24.2%.
For `CCN1CCN(C(=O)NCc2cc[nH]n2)CC1` the value was -29.7%.
`COC(=O)c1sccc1S(=O)(=O)N1CCc2c(ncnc2N(C)C)C1`: the INHIBITION came to 58.1%.
For the compound `CN(C)c1ncnc2c1CCN(C(=O)c1sccc1S(N)(=O)=O)C2`, the INHIBITION is listed as -9.18%.
For `CN(C)c1ncnc2c1CCN(S(=O)(=O)c1cccc3nsnc13)C2` the value was 31.6%; for `Cc1ccccc1S(=O)(=O)N1CCc2c(ncnc2N(C)C)C1`, 66.1%; for `COC(=O)c1sccc1S(=O)(=O)N1CCC(Oc2cccc(C)n2)CC1`, 21.8%.
For `COC(=O)c1sccc1S(=O)(=O)N1CCC(Oc2cccnn2)CC1` the value was 21.6%.
Take `CN(C)c1ncnc2c1CCN(S(=O)(=O)c1cccc(Cl)c1Cl)C2`: the INHIBITION was determined as 42.7%.
With `CN(C)c1ncnc2c1CCN(S(=O)(=O)c1ccccc1C(F)(F)F)C2`, the INHIBITION is 30.3%.
The same measure for `COC(=O)c1sccc1S(=O)(=O)N1CCC(Oc2cnccn2)CC1`: 53.7%; for `CCCNc1ccc(C(=O)NCCc2cccc(OC)c2)cn1`: 25.3%; for `Cc1cccc(CN2CCc3onc(CO)c3C2)n1`: 28.5%.
For `O=C(Cn1c(=O)n(Cc2ccco2)c2ncccc21)Nc1ccccn1` the value was 45.5%; for `CC(=O)N1CCN(Cc2nnc(C(C)(C)C)o2)CC1`, -33.2%; for `COCC(=O)N1CC(=O)c2sc(Nc3ccc(F)cc3F)nc2C1`, 53%.
The same measure for `NC(=O)c1ccc2c(c1)nc1n2CCN(Cc2ccccc2)C1`: 16.6%.
Consider `CC(C)CCNC(=O)c1csc(NC2CC2)n1`, for which the INHIBITION is given as -70.8%.
Take `CCS(=O)(=O)N1CCC2(CCCN(Cc3cc(OC)ccc3F)C2)C1` (configuration not stated): the INHIBITION is on record as -14%.
The same measure for `CCn1c(=NC(=O)CSCC(=O)Nc2nccs2)sc2ccccc21`: 88.1%; for `O=C(CN1CCCC1CCCO)NCc1ccccn1` (configuration not stated): 29.4%.
For `COc1ccccc1CN1CC[C@H]2C[C@@H](C(=O)N3CCCC3)O[C@H]2C1`, the INHIBITION worked out at -16.6%.
`COc1ccc(CN2C[C@@H]3C[C@H](C(=O)Nc4cccnc4)[C@H](C2)O3)cc1`: the INHIBITION was 28.7%.
The same measure for `CN1CCNC(Cc2ccc(-c3ccncc3)cc2)C1=O` (configuration not stated): 22%; for `CC(CNC(=O)c1ccncc1F)Oc1ccc(F)cc1` (configuration not stated): 28.2%.
For `Cc1cnn(C2CN(CC(O)COc3ccc(C#N)cc3)C2)c1` (configuration not stated) the value was 72.7%; for `CC(C)COc1cncc(N(C)C2CCN(c3ncccn3)CC2)n1`, 21.2%; for `COC[C@@]12CCC[C@@H]1CN(C(=O)Cc1ccccn1)C2`, 39.4%.
Turning to `CCn1ncc2c1CCCC2NCc1ccccc1N1CCOCC1` (configuration not stated), the INHIBITION was 56.4%.
Take `O=C(O)C1CN(c2cncc(Cc3ccccc3)n2)C1`: the INHIBITION is 8.35%.
Take `CN1CCOC(CN(C(=O)CN2CCCC2=O)c2nccs2)C1` (configuration not stated): the INHIBITION is reported as 48.1%.
Turning to `COc1cc(N2C[C@H](C(=O)NCC3CC3)[C@@H]3CCO[C@@H]3C2)ncn1`, the INHIBITION is -29.3%.
The same measure for `Fc1ccc(NC2CCCN(Cc3ccncc3)C2)cc1` (configuration not stated): -10.6%; for `COCCN(Cc1cnn(C)c1)CC1CCOC1` (configuration not stated): 19.8%.
Turning to `Cc1nn(C)c(Cl)c1C1CCCN1C(=O)c1ccc[nH]1` (configuration not stated), the INHIBITION is given as 25.1%.
For `COc1ccc(-c2c(C(C)C)nn3c(=N)c(C#N)n[nH]c23)cc1` the value was 53.1%.
Turning to `CC(C)(C)n1nc(C(=O)NC2CCN(CC(N)=O)CC2)cc1C1CC1`, the INHIBITION turned out to be 5.03%.
The same measure for `CNC(=O)CN(C)C(=O)c1cc(Cl)c(Cl)n1C`: 37.1%; for `CCNC(=O)c1ccnc(NCC2COc3cc(OC)ccc3C2)c1` (configuration not stated): 51.6%; for `NC(=O)c1cccc(CNCC=Cc2ccccc2)c1`: 17.1%.
For the compound `Cc1nc(C2CCCN(C(=O)CO)C2)cc(N2CCOCC2)n1` (configuration not stated), the INHIBITION is -1.53%.
In the case of `CC(C)N1CCN(C)CC1c1nnc2ccc(C(=O)N3CCCC3)cn12` (configuration not stated), the INHIBITION amounted to 82.8%.
The same measure for `CCOCC1CCN(C(=O)C(c2ccc(F)cc2)N(C)C)CC1` (configuration not stated): 17.5%; for `CC(C)C(=O)N1CCC2(CC1)NC(=O)c1ccccc12`: 39.3%.
Consider `CN(C)CCNc1c(-c2ccccc2)c(=O)c1=O`, for which the INHIBITION is -20.1%.
With `CC(=O)N1CCC2(CN(CC3CCCC3)C2)C1`, the INHIBITION is 39.5%.
The same measure for `COCCCNc1nccc(-c2c[nH][nH]c2=O)n1`: 15.2%; for `CN1CCNC(=O)C12CCN(C(=O)c1ccc3[nH]c(=O)[nH]c3c1)CC2`: 38.2%.
The same measure for `CCC(C)C(=O)N(C)Cc1cc(F)ccc1N1CCC(OC)CC1` (configuration not stated): 33.7%; for `Cc1nc(C2CCCN(C(=O)C3=NN(C(C)C)C(=O)CC3)C2)no1` (configuration not stated): 58.3%.
`Cc1nn(C)c(Cl)c1C1CCCN1CC(=O)Nc1cccnc1` (configuration not stated): the INHIBITION is 21.6%.
For `Cc1ccc(-c2cc(CNC(=O)N3CCC(O)CC3)on2)cc1` the value was -25.8%.
Turning to `CCc1cnc(CN(C(C)=O)C2CCN(CCc3ccncc3)C2)o1` (configuration not stated), the INHIBITION is on record as 42.9%.
The same measure for `Cc1ccc(-c2nc(CN(C)C3CCS(=O)(=O)C3)cs2)o1` (configuration not stated): 57.7%.
With `COc1cc(CN2CCC3(CC(Nc4ccncn4)C3)C2)cc(OC)c1` (configuration not stated), the INHIBITION is listed as 44.1%.
On to `COc1cnc(CSc2nnc(C)s2)cc1OCC(=O)NC1CCCC1`, for which the INHIBITION was found to be 43.3%.
The same measure for `CC(C)N(C)Cc1cncc2c1CCN(C(=O)c1ccc[nH]1)C2`: 29%; for `O=C(c1ccccc1)N1CCOC2CNCC[C@H]21` (some centres not stated): 28.5%; for `COc1nonc1NCn1nc(C)cc1C`: 39.7%.
For `Cc1ccn(-c2cccc(C(=O)N3CCCC(n4ccnc4C)C3)c2)n1` (configuration not stated) the value was 44.8%.
Consider `CCc1nnc2n1CCN(C(=O)Cc1nc(-c3ccco3)oc1C)C2`, for which the INHIBITION is given as -17.6%.
On to `COc1cc(OC)cc(C(=O)Nc2ncnc3c2CCC3)c1`, for which the INHIBITION amounted to 52.4%.
For `CC(C(=O)Nc1ccc(N2CCCC2)nc1)n1cccn1` (configuration not stated) the value was 9.54%.
For `CCc1nnc(CN2CCc3cnc(C)nc3C2)o1`, the INHIBITION came to -36.6%.
On to `CC[C@H](C)Nc1ncc(-c2cccc(NC(=O)CNC)c2)cn1`, for which the INHIBITION is -21.1%.
The same measure for `CN(C)c1ncc(I)c(C2CCCCN2C)n1` (configuration not stated): -0.232%; for `CCOc1ccccc1Oc1ccc(CN)cn1`: 60.3%; for `CC(C)Nc1ncnc2c1CCN(C(=O)NCc1cccnc1)CC2`: -1.15%.
For `Cc1cccc(NC(=O)NCC2(N3CCOCC3)CCSC2)c1` (configuration not stated) the value was 34.5%; for `Cc1ccc(S(=O)(=O)NC(CO)CC(C)C)cc1N(C)C` (configuration not stated), 31.7%; for `O=C(O)c1c(-c2ccncc2)ncc2c1CCN(C1CCOC1)C2` (configuration not stated), -12.4%.
Take `CCCn1cc(-c2cc(-c3cc(CC)n[nH]3)c(C#N)c(N)n2)c(C)n1`: the INHIBITION is reported as 64.5%.
As to `CC(C)n1nnnc1-c1ccc(NC(=O)C(C)(C)C#N)cc1F`, the INHIBITION is reported as 6.09%.
For `Cc1ccc(OCC2CCCN(c3nc(CO)cs3)C2)cc1` (configuration not stated), the INHIBITION was found to be 34.4%.
The same measure for `COC(=O)c1cc2c(OC)c(C)c(OC)cc2[nH]1`: -1.45%; for `O=C1C(N2CCOCC2)CCCN1Cc1cccc(C(F)(F)F)c1` (configuration not stated): 50.8%; for `CCN1CCc2cc(-c3cncn3CC(=O)NC(C)(C)C)ccc21`: 6.32%.
The same measure for `Cc1cccc(NCc2ncc(C(C)(C)C)o2)c1`: 72.2%; for `COCCOCC(=O)N1CCC(c2ccccc2F)C1` (configuration not stated): -112%; for `Cc1nnc(N2CCc3cnc(C(C)C)nc3C2)c(C#N)c1C`: 6.72%.
The same measure for `CN(Cc1csc(-c2ccccc2)n1)C(=O)CCn1ccccc1=O`: 66.9%.
On to `CCCn1cc(C(=O)n2nc(C)cc2C)c(S(=O)(=O)N2CCSCC2)n1`, for which the INHIBITION came to 0%.
Regarding `CC(NC(=O)N1CCC1)c1ccc(S(C)(=O)=O)cc1` (configuration not stated), the INHIBITION amounted to 18.4%.
Consider `CC(C)N(CC(=O)Nc1cccc(C#N)c1)C1CC1`, for which the INHIBITION was found to be 54.8%.
The same measure for `O=S(=O)(C1CC1)N1CCC[C@]2(C[C@@H](Oc3ccccn3)CO2)C1`: -49.7%; for `Cc1cc(-n2nc(C)nc2-c2cn(CCN)nn2)ccn1`: 41.5%; for `C[C@]1(O)CN(Cc2ncccc2F)CC[C@@H]1Oc1cccc(F)c1`: 50.1%.
The same measure for `COC1COC2(CCN(S(=O)(=O)c3ccc(F)cc3)CC2)C1` (configuration not stated): 32.1%; for `CCOc1cc(CNC(C)c2ccc(F)cc2)ccn1` (configuration not stated): 21.5%; for `O=C1CSC(c2ccc(O)c(Cl)c2)c2c(n(C3CCOCC3)[nH]c2=O)N1` (configuration not stated): 15%.
Consider `Cc1cc(C(=O)N2CCC3(CC2)COCCN(c2cccnc2)C3)[nH]n1`, for which the INHIBITION worked out at 24.6%.
For `Cc1cc(CN2CCN(C(=O)NCc3ccc(C)s3)CC2)on1` the value was -24.2%; for `COCC(=O)N1CCCC1c1ccc(C(=O)NCc2ccccc2Cl)s1` (configuration not stated), -9.66%.
For `Cn1ccnc1CN1CCN2C[C@H](Oc3cccc(F)c3)C[C@H]2C1` the value was 38.5%.
`CCOCCN1CCN(CCC(=O)N2CCCCC2)CC1`: the INHIBITION is 64.1%.
As for `O=C(Cc1cccs1)NCc1ccnc(C2CCCOC2)n1` (configuration not stated), the INHIBITION is 53.8%.
As for `CN1CCCCC12CCN(c1nncs1)CC2`, the INHIBITION is on record as -0.804%.
For `O=C([C@H]1CCCO1)N1CCc2ncnc(NC3CC3)c2CC1` the value was 48.5%; for `COCC(=O)N1CCC(c2cc(-c3ccc(N)nc3)cc(C)n2)CC1`, 7.19%; for `O=C1CSC(c2ccc(O)cc2)c2sccc2N1` (configuration not stated), 88.1%.
With `Cn1nc(Br)nc1Sc1ccccc1NC(=O)C1CC1`, the INHIBITION is recorded as 37.4%.
On to `COc1ncc(-c2c(C#N)c(N)nc3c2CCc2[nH]ccc2-3)cn1`, for which the INHIBITION stood at 39.05%.
For `COc1c(CNCc2cccc(Cn3ccnc3C)c2)c(C)nn1C`, the INHIBITION was determined as 43.3%.
For the compound `CCn1c(C)cc(C(=O)N2CCC(Nc3ccc(C)nn3)CC2)c1C`, the INHIBITION turned out to be 32.9%.
`O=C(CCc1cc2n(n1)CCCNC2)N1CCN(C2CCCC2)C(=O)C1`: the INHIBITION was -34.8%.
Consider `CN(C)CC1CCCCN1C(=O)c1ccc(N2CCOCC2)cc1` (configuration not stated), for which the INHIBITION was determined as 23.4%.
Take `CC1CCCCN1c1nc2c(c(=O)[nH]1)CCN(Cc1ccccn1)C2` (configuration not stated): the INHIBITION is reported as 36.7%.
